Assay results as given in PubChem BioAssay AID1565 (Sanford-Burnham Center for Chemical Genomics, 2009).
Out of some 290,000 compounds screened, about 3,200 (1.1%) were called active. The full list was thinned out, with actives kept by preference. A number with no mark means an inactive call. Cut-off read from the data, not from the text of the source: active = inhibition above about 60%; inactive = the rest.

molecular target: Phosphoethanolamine/phosphocholine phosphatase (Homo sapiens) (UniProt Q8TCT1); experiment: PubChem AID 1565; details: recombinant PHOSPHO1, absorbance phosphatase assay; at 13.3 µM; active compounds read high
Sequence (Q8TCT1 whole entry, looked up): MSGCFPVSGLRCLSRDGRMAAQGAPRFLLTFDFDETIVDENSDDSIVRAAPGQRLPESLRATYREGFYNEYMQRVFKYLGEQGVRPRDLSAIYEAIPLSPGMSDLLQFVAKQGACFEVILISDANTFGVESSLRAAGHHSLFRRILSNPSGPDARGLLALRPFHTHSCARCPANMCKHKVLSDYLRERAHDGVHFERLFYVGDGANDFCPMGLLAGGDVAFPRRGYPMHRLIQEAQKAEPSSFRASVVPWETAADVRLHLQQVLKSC

Question: For O=C(O)c1ccccc1NC(=O)C1C2CCC(O2)C1C(=O)O (stereo not given), which inhibition is on record?
Answer: 28.7%

Question: Which inhibition does the source give for O=[N+]([O-])c1ccc(C2C3C(c4ccccc4)=NC4(CCCCC4)N32)cc1 (stereo not given) here?
Answer: 64.6% (active)

Question: Which inhibition does the source give for COc1cccc(CN2CCCC(C(=O)c3ccccc3SC)C2)c1O (stereo not given) here?
Answer: 12.9%

Question: With COc1ccc(N2C(=O)/C(=C/c3ccco3)C(=O)NC2=S)cc1 as the compound, how does the inhibition read?
Answer: -112%

Question: Cc1ccc(-n2c(-c3ccc([N+](=O)[O-])cc3)nc3ccccc3c2=O)cc1 was tested. Which inhibition did it give?
Answer: -3.5%

Question: COc1ccccc1N=C1SCCCN1C was tested. Which inhibition did it give?
Answer: 85.5% (active)

Question: Which inhibition does the source give for Cc1nc2ccccn2c1P(=S)(N1CCCCC1)N1CCCCC1 here?
Answer: 15.2%

Question: With CCN(CC)CCOC(=O)c1cc2cc(COC)ccc2o1 as the compound, how does the inhibition read?
Answer: 94.9% (active)

Question: With C[N+]12CN3CN(CN(C3)C1)C2 as the compound, how does the inhibition read?
Answer: -34.4%

Question: Cc1ccc(-c2nc3ccccc3c(=O)n2-c2ccc(Br)cn2)cc1 was tested. Which inhibition did it give?
Answer: 68.6% (active)

Question: With O=c1[nH]c(CN2CC=C(c3ccccc3)CC2)nc2scc(-c3cccs3)c12 as the compound, how does the inhibition read?
Answer: 50.8%

Question: Which inhibition does the source give for O=c1c2ccccc2nc(/C=C/c2ccc(F)cc2)n1-c1ccccc1O here?
Answer: 38.1%

Question: c1ccc(CCNC2CCCCCC2)cc1 was tested. Which inhibition did it give?
Answer: 31.6%

Question: For COc1ccc(Br)cc1CNCCc1cccc(Cl)c1, which inhibition is on record?
Answer: 13.9%

Question: For COC(=O)N(c1ccc(OC)cc1)P1(=S)OCCC(C)O1 (stereo not given), which inhibition is on record?
Answer: 65.4% (active)

Question: COc1ccccc1N=Nc1c(O)[nH]c(=S)[nH]c1=O was tested. Which inhibition did it give?
Answer: 11.7%

Question: With CC1=CC(=Cc2sc3ccccc3[n+]2C)C=C(C)O1 as the compound, how does the inhibition read?
Answer: 5.9%

Question: For CCOC(=O)c1c(-c2ccccc2)oc2ccc(OC(=O)N(C)C)cc12, which inhibition is on record?
Answer: -3.7%

Question: Cc1cccc(NC(=O)N2CC3CC(C2)c2cccc(=O)n2C3)c1 (stereo not given) was tested. Which inhibition did it give?
Answer: 41.8%

Question: How did the inhibition turn out when O=c1c2ccccc2nc(-c2ccccc2)n1-c1ccccn1 was run?
Answer: 32.4%

Question: Which inhibition does the source give for COc1cccc(N2C(=O)NC(=O)/C(=C\c3ccc([N+](=O)[O-])s3)C2=O)c1 here?
Answer: -60.1%

Question: For O=c1c2ccccc2nc(-c2ccco2)n1-c1ccc(Br)cn1, which inhibition is on record?
Answer: -3.3%

Question: With COCc1cc(OC(=O)N(C)C)nc(-c2ccc(C)c(Cl)c2)n1 as the compound, how does the inhibition read?
Answer: 20.3%

Question: With Cc1cc(=O)oc2c(C)c(OCC(=O)N3CCN(Cc4ccc5c(c4)OCO5)CC3)ccc12 as the compound, how does the inhibition read?
Answer: 27.9%

Question: With CC(C)(C)c1ccc(OC(=O)N2CCCCC2)cc1 as the compound, how does the inhibition read?
Answer: 27.4%
